# Results taken from ChEMBL document CHEMBL2218924, “A broad activity screen in support of a chemogenomic map for kinase signalling research and drug discovery” (Biochem J, 2013).
# Experiments:
# [1] = target: T1, Ephrin type-B receptor 1 (Homo sapiens) (UniProt P54762); details: at 10 µM
# T1 sequence (whole entry): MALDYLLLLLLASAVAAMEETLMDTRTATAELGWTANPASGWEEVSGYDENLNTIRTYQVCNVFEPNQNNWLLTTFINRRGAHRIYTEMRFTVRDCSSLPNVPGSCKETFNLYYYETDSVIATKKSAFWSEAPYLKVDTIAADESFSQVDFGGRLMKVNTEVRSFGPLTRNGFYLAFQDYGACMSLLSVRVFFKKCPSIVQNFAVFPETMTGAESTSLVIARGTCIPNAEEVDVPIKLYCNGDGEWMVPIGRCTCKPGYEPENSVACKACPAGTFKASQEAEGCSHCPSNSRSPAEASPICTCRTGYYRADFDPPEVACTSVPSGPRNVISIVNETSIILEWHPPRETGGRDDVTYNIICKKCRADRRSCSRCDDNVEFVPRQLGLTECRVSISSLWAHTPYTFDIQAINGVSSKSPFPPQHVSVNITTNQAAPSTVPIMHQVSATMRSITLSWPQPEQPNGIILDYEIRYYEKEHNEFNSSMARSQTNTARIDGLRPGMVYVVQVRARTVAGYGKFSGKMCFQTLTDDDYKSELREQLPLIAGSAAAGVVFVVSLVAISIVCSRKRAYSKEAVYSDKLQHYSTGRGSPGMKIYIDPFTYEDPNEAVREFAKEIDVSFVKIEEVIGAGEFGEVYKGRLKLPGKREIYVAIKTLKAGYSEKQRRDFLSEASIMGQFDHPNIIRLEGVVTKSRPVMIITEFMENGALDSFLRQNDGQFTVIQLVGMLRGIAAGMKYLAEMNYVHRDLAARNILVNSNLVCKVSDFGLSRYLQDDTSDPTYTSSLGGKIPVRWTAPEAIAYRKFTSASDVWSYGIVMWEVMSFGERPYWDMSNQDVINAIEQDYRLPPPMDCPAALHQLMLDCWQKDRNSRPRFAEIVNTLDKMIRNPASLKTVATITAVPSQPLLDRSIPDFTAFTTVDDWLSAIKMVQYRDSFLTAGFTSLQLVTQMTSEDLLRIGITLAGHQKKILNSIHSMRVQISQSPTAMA
# [2] = target: T2, Ephrin type-B receptor 2 (Homo sapiens) (UniProt P29323); details: at 1 µM
# T2 sequence (whole entry): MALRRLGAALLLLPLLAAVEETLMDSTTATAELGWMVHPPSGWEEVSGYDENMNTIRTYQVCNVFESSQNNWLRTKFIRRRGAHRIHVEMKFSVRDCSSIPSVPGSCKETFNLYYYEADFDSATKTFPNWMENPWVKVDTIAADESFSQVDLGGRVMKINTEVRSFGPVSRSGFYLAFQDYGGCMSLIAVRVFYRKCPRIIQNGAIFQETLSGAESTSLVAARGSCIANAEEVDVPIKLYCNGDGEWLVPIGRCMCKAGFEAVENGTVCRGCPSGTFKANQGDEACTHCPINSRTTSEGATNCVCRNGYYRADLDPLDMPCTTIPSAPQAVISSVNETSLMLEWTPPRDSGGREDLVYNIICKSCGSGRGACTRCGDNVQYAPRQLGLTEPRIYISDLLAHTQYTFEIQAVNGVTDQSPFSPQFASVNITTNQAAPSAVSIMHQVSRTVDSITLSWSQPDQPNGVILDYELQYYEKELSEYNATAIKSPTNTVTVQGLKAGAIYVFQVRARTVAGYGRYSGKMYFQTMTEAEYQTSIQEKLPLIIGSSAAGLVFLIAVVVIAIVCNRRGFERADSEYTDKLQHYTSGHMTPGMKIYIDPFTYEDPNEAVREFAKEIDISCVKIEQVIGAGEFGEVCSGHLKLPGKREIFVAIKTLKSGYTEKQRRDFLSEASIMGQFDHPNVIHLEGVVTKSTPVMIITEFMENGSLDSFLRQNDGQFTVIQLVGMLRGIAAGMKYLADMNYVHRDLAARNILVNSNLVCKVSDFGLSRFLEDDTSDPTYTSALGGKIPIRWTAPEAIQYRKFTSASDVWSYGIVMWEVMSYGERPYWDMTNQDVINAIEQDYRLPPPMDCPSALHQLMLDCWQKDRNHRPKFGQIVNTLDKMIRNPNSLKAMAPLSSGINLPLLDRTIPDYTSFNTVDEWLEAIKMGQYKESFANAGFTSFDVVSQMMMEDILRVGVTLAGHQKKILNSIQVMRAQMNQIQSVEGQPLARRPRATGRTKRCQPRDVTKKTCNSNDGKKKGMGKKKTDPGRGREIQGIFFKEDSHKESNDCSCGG
# [3] = target: T2, Ephrin type-B receptor 2 (Homo sapiens); details: at 10 µM
# [4] = target: T3, Ephrin type-B receptor 3 (Homo sapiens) (UniProt P54753); details: at 1 µM
# T3 sequence (whole entry): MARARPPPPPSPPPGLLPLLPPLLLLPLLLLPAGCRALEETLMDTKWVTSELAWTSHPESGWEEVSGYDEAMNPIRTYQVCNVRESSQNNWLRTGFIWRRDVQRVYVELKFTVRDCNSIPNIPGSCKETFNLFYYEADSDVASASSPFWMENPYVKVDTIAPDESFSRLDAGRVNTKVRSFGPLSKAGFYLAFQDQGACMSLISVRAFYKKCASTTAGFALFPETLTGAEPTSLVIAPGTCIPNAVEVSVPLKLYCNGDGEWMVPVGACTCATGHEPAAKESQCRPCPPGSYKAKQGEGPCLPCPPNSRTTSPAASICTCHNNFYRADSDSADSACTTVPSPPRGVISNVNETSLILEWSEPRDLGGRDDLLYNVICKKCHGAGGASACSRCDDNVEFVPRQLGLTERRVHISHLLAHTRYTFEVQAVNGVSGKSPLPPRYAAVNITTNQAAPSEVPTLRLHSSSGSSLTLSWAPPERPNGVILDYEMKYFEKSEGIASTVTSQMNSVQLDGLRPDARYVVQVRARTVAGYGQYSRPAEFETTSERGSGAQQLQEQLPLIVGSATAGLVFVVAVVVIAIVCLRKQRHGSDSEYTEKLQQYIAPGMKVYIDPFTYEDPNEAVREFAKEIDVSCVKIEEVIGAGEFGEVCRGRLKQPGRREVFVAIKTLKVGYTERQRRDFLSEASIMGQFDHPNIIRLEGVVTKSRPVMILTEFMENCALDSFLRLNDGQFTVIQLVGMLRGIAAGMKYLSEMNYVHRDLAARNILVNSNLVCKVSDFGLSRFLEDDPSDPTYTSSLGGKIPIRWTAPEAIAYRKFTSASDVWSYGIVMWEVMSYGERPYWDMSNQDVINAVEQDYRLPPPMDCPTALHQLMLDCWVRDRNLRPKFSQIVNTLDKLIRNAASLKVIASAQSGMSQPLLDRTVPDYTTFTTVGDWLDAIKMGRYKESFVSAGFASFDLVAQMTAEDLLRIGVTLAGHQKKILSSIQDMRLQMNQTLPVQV
# [5] = target: T3, Ephrin type-B receptor 3 (Homo sapiens); details: at 10 µM
# [6] = target: T4, Ephrin type-B receptor 4 (Homo sapiens) (UniProt P54760); details: at 1 µM
# T4 sequence (whole entry): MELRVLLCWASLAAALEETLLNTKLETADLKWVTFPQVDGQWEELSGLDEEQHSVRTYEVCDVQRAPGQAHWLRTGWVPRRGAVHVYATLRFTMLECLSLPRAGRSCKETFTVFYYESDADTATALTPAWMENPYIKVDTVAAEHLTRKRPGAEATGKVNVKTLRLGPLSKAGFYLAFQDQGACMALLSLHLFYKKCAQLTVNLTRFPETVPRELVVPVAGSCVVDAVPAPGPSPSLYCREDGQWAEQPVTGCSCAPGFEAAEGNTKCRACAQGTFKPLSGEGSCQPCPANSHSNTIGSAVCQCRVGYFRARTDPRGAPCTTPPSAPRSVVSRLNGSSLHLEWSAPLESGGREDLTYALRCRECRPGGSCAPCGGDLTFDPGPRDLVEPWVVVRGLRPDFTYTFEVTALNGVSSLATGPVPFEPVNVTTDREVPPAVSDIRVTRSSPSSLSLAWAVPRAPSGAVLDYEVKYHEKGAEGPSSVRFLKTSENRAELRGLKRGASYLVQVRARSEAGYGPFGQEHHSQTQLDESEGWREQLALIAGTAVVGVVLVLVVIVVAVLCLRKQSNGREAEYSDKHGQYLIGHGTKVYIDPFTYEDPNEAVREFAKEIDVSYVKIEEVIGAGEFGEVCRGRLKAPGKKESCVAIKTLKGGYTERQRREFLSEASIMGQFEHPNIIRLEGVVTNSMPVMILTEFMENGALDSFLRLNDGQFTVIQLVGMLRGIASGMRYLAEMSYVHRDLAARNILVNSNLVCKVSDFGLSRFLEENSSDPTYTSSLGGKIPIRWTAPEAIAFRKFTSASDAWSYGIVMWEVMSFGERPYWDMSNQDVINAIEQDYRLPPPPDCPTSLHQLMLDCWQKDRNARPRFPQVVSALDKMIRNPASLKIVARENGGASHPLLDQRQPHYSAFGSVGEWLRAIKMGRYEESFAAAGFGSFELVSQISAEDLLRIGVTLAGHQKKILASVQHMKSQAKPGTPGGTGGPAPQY
# [7] = target: T4, Ephrin type-B receptor 4 (Homo sapiens); details: at 10 µM
# [8] = target: Receptor tyrosine-protein kinase erbB-4 (Homo sapiens) (UniProt Q15303); details: at 1 µM
# Receptor tyrosine-protein kinase erbB-4 (Homo sapiens), sequence (Q15303 whole entry): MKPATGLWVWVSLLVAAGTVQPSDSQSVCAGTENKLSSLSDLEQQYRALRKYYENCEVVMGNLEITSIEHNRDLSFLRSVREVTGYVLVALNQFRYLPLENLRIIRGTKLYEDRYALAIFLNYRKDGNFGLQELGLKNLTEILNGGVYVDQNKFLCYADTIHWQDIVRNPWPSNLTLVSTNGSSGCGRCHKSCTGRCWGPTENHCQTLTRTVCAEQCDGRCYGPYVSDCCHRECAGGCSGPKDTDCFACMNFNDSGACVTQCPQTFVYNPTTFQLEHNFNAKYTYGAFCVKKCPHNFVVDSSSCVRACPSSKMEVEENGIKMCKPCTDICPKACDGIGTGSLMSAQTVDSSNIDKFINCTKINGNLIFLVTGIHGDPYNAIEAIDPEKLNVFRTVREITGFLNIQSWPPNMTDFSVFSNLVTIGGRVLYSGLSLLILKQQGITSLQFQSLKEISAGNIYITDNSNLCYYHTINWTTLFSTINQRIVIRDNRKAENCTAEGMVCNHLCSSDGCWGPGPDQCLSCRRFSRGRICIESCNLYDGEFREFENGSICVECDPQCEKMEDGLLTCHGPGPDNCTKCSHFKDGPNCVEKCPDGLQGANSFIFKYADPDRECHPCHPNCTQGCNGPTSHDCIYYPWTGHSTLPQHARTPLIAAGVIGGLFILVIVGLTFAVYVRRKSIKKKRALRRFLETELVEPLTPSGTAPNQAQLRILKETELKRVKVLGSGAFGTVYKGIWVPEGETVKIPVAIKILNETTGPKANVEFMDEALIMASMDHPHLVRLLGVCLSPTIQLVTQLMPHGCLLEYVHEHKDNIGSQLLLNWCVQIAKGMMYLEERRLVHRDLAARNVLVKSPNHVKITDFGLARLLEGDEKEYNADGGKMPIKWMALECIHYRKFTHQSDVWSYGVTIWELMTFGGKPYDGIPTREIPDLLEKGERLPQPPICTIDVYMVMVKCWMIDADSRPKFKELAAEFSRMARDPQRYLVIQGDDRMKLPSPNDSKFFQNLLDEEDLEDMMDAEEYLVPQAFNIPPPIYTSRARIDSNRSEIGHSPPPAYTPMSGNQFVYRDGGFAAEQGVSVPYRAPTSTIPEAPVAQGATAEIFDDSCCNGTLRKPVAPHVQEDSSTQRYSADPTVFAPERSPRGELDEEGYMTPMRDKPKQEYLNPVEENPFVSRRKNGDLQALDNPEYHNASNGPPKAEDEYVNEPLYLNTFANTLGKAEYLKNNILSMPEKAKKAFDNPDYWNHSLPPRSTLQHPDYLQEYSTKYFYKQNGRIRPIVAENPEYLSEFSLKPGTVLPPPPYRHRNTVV
# [9] = target: Receptor tyrosine-protein kinase erbB-4 (Homo sapiens) (UniProt Q15303); details: at 10 µM
# [10] = target: Focal adhesion kinase 1 (Homo sapiens) (UniProt Q05397); details: at 1 µM
# Focal adhesion kinase 1 (Homo sapiens), sequence (Q05397 2-1052 limits assumed): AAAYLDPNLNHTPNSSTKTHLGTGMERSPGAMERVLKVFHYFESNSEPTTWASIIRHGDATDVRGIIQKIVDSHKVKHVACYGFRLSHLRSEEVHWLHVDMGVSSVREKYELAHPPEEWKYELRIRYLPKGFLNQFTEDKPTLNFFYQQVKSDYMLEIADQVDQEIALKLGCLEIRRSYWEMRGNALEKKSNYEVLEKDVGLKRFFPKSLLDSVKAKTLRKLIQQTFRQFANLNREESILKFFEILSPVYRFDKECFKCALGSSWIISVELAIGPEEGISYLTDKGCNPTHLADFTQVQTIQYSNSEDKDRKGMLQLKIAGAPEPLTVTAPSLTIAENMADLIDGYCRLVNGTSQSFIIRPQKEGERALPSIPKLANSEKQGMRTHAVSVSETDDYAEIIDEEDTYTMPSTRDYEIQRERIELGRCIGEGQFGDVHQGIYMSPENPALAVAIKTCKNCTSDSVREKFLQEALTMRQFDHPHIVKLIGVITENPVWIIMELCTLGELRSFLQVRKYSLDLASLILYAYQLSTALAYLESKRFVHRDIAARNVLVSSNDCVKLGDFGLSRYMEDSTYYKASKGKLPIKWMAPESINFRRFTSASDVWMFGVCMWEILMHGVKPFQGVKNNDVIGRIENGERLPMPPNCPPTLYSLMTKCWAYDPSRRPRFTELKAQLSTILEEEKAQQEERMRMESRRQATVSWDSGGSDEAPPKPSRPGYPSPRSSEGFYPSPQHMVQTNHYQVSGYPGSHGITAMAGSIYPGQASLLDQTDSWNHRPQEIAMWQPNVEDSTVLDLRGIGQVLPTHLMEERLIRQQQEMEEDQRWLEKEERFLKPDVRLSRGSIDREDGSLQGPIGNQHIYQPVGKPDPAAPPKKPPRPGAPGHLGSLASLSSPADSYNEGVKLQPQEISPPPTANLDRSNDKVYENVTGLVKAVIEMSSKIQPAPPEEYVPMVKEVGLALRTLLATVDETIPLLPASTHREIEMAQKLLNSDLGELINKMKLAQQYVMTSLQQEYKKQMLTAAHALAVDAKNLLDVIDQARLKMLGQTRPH
structure (smiles),measurement,setting,value
Oc1ccc(Nc2nc(-c3ccc(Cl)cc3)cs2)cc1,residual activity,[1],78%
same,residual activity,[2],108%
same,residual activity,[3],109%
same,residual activity,[4],88% (inactive)
same,residual activity,[5],95%
same,residual activity,[6],109%
same,residual activity,[7],92%
same,residual activity,[8],132%
same,residual activity,[9],128%
same,residual activity,[10],108%
